Measured values published in PubChem BioAssay AID720518 (National Center for Advancing Translational Sciences (NCATS), 2013).
Records with an inconclusive call do not appear. Unmarked numbers belong to inactive results. The call rests on the fitted dose curve.

assay: qHTS for Inhibitors of Cell Surface uPA Generation: Wild-type Protective Antigen (WT-PrAg) Counterscreen for Cherry-picked Compounds; conditions: cells, WT protective antigen toxicity counterscreen; series mostly up to 115 µM; activity (protection): at the top concentration; further: 0% is about no effect

Point of comparison: `CN(CCCNC(=O)Cn1cccc1C(=O)c1ccccc1)C1CCCCC1`, “activity (protection)” value -2.26%. Against it:
- COc1cccc(NC(=S)NCc2ccc3c(c2)cc(C)n3C)c1 — higher, -1.73%
- CCCNC(=O)C1CCC(CNS(=O)(=O)c2ccc3c(c2)CC(C)N3C(C)=O)CC1 (configuration not stated) — higher, -0.174%
- CC(C)C(=O)Nc1nnc(SCc2cccc(F)c2)s1 — higher, -0.515%
- Cc1nnc2ccc(-c3ccc(NS(=O)(=O)c4ccc(Cl)s4)cc3)nn12 — higher, -1.61%
- COc1ccc(N2CCN(C(=O)COc3ccc4c(C)c(C)c(=O)oc4c3C)CC2)cc1 — higher, -1.1%
- CC1(C)Oc2ccc3ccc(=O)oc3c2[C@@H](O)[C@H]1O — higher, -0.534%
- O=C(CNC(=O)c1ccc(Br)o1)NNC(=O)c1ccccc1 — higher, -0.857%
- O=C(CNC(=O)N1CC(=O)Nc2ccccc21)Nc1cc(Cl)ccc1Cl — higher, 1.67%
- O=C(c1cc([N+](=O)[O-])cc([N+](=O)[O-])c1)N(c1ccccn1)c1ccccn1 — higher, -0.695%
- O=C1CCCC/C1=C\Nc1ccc(S(=O)(=O)Nc2cnc3ccccc3n2)cc1 — higher, -0.866%
- CC1CS(=O)(=O)CCN1N=Cc1ccc([N+](=O)[O-])o1 (configuration not stated) — higher, -2.06%
- Cn1c(=O)c(=O)n(C)c2cc(S(=O)(=O)CCC(=O)Nc3ccc(F)cc3)ccc21 — higher, 0.666%
- Cc1ccc(NC(=O)CC2OC(=O)c3ccccc32)cc1S(=O)(=O)N1CCOCC1 (configuration not stated) — higher, -0.507%
- CCS(=O)(=O)N1CCC(C(=O)NCc2ccc(OC)cc2OC)CC1 — higher, 0.322%
- O=C(NCCCn1ccnc1)C(=O)NCC(c1cccnc1)N1CCN(c2ccc(F)cc2)CC1 (configuration not stated) — higher, 0.272%
- CC[C@]1(C(=O)OC)[C@H]2C(=O)N(C)C(=O)[C@H]2[C@H]2CN(C)C(=NC3CCCCC3)N21 — higher, 1.39%
